The text below walks through data of PubChem BioAssay AID651719 (The Scripps Research Institute Molecular Screening Center, 2012).

Among all 360,000 compounds or so, about 1,600 (0.44%) were called active.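 Rule for the calls: active = inhibition above the screen-wide average plus 3 SD (cut at about 13% in these data); inactive = the rest.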 The full list was thinned out, with actives kept by preference.

In this assay the target is Galanin receptor type 3 (Homo sapiens) (UniProt O60755). Nature of the assay: blockers of human galanin receptor 3 – cell-based, fluorescence readout, primary screen (AID 651719).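 Note: forskolin and galanin both at EC90 stimulate the cells; cAMP rise reported by CNG channel membrane potential dye signal; 0% = forskolin plus galanin with DMSO and 100% = forskolin alone.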 Conditions: HEK293 GalR3-CNG cAMP membrane potential fluorescence; at 3 µM; hits give high values; galR3 body fused to GalR1 C-terminus.
Chain of Galanin receptor type 3 (Homo sapiens) (O60755 1-299 limits assumed): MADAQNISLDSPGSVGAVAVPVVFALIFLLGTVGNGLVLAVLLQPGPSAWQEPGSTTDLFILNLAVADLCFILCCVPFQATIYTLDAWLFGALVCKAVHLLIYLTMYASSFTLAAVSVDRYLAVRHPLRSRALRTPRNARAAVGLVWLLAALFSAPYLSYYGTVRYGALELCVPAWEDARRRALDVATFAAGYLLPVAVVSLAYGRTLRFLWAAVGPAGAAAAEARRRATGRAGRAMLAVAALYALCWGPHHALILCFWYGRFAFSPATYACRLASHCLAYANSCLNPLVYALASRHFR
Turning to `Nc1nonc1-n1nnc(C(=O)N/N=C/c2cc(Br)ccc2O)c1CSC1=NCCS1`, the inhibition was 76.9% (active).
`Cn1c(N)c(C(=O)COC(=O)c2cnc(Cl)c(Cl)c2)c(=O)n(C)c1=O`: the inhibition is 18.3% (active).
Take `Cn1nccc1C(=O)NC1CCCc2c1cnn2-c1ccc(F)cc1F` (configuration not stated): the inhibition is 99.2% (active).
In the case of `Cc1occc(=O)c1OCc1ccc(F)cc1` it was 5.85% (inactive); in that of `Cc1cc(NCCc2c[nH]c3ccccc23)ccc1Oc1cccnc1`, -8.42% (inactive); in that of `COc1ccc(NC(=O)c2ccco2)cc1NC(=O)c1ccc(C#N)cc1F`, -2.95% (inactive).
For the compound `O=C(NS(=O)(=O)c1cccs1)[C@H]1O[C@@H](n2ccc(=O)[nH]c2=O)[C@H](O)[C@@H]1O`, the inhibition is -5.05% (inactive).
To `COc1ccc(NC(=O)CSc2nc(N)c(-c3ccccc3)c(=O)[nH]2)cc1` belongs 1.59% (inactive); to `COc1ccc(-c2ccccc2C2Cc3nnccc3CN2C(=O)Nc2ccccc2)cc1` (configuration not stated), -8.69% (inactive); to `CCCn1nc(C(=O)Nc2ccc3nc(C)sc3c2)c2ccccc2c1=O`, -5.64% (inactive).
With `O=C(Nc1ccccc1Cl)c1ccccc1S(=O)(=O)c1ccccc1[N+](=O)[O-]`, the inhibition is 0.75% (inactive).
As for `CCCCCCCCN1C(=O)[C@@H](CC(=O)N2CCN(C(=O)OCC)CC2)C[C@@]2(C(=O)OC)C1=C[C@H](C1CCCC1)O[C@@H]2C`, the inhibition was -3.33% (inactive).
For `CCCOc1ccc(Cc2c(Cl)nc(SC)nc2NC)cc1`, the inhibition was 63.8% (active).
In the case of `Cc1ccc(NC(=O)N2c3ccccc3SC2c2ccco2)c(C)c1` (configuration not stated) it was -5.21% (inactive); in that of `CC(C[N+](C)(C)C)OC(N)=O` (configuration not stated), -2.23% (inactive).
With `O=C(CC1C(=O)NCCN1CC(c1ccccc1)c1ccccc1)NCCc1cn[nH]c1` (configuration not stated), the inhibition was 13.4% (active).
To `CCCCCCCCN1C(=O)[C@@H](CC(=O)NCc2ccc(C)o2)C[C@@]2(C(=O)OC)C1=C[C@H](C(C)(C)C)O[C@@H]2C` belongs -4.99% (inactive).
As to `CCc1ccc(C2=CC(=O)CC(C)(C)C2=O)cc1`, the inhibition is -5.55% (inactive).
To `OC(c1ccccc1)(c1ccccc1)C1CCN(CCCOc2ccc(-c3ccsc3)cc2)CC1` belongs -4.38% (inactive).
To `O=C(CSc1ccc(-c2cccs2)nn1)Nc1ccccc1F` belongs -4.48% (inactive).
For the compound `Cc1noc(C)c1NC(=O)Nc1ccc2c(c1)C(=O)N([C@H](C)CO)C[C@H](C)[C@H](CN(C)Cc1ccncc1)OCCCC[C@@H](C)O2`, the inhibition is -3.2% (inactive).
In the case of `COCCNC(=S)N(C)[C@H]1C[C@H]2c3[nH]c4ccccc4c3CCN2C[C@H]1[C@H](C)O`, the inhibition is -3.71% (inactive).
Take `CCOC(=O)c1cc2n(c1C)-c1ccccc1C2=O`: the inhibition was 15.1% (active).
In the case of `COCCCNC(=O)C[C@H]1C[C@@]2(C(=O)OC)C(=C[C@H](C(C)(C)C)O[C@@H]2C)N(Cc2ccc3c(c2)OCO3)C1=O` it was -0.33% (inactive); in that of `CCCc1nc2c([nH]1)C(c1cccnc1)C(C#N)=C(N)O2` (configuration not stated), -0.27% (inactive); in that of `C[C@@H](CN1C2=NC[C@@H](Cc3ccccc3)N2C[C@H]1Cc1ccc(O)cc1)NC(=O)CCC1CCCCC1`, -7.8% (inactive).
On to `CC(C)C[C@H](NC(=O)CC1CCCC1)C(=O)N1CCC[C@H]1C(=O)NCc1ccccc1`, for which the inhibition was 1.69% (inactive).
In the case of `O=S1(=O)c2ccc(Br)cc2-n2nncc2CN1Cc1cccc(Cl)c1` it was -7.46% (inactive); in that of `CSc1nccc(NC(=O)c2ccc(C(C)(C)C)cc2)n1`, 104% (active); in that of `CN1C(=O)C2CC(O)C(SC3CC4C(=O)N(C)C(=O)C4CC3O)CC2C1=O` (configuration not stated), -2.8% (inactive).
Turning to `COc1cccc(CNC(=O)[C@H]2CCCN2C(=O)[C@H]2CCCN2C(=O)c2ccc(F)cc2)c1`, the inhibition is -5.33% (inactive).
On to `O=C(NCc1ccccc1)[C@@H]1CCCN1C(=O)[C@@H](NS(=O)(=O)c1ccc(F)cc1F)C1CCCCC1`, for which the inhibition was -7.14% (inactive).
In the case of `O=C(NCc1ccccc1)[C@@H]1CCCN1C(=O)[C@H]1CCCN1C(=O)c1cccc(Cl)c1` it was -6.19% (inactive).
In the case of `CNC(=O)NC(=O)CSc1nnc(-c2ccc(F)cc2)n1CC1CCCO1` (configuration not stated) it was 29.6% (active); in that of `CSc1ccc(-c2c(C#N)c(N)nc3c2c(C)nn3-c2ccccc2)cc1`, -3% (inactive); in that of `O=C1Nc2ccccc2C1=NN=Cc1ccco1`, -6.76% (inactive).
Turning to `Cc1cccc(NC(=O)c2ccc(S(=O)(=O)N(C)c3ccccc3)cc2)n1`, the inhibition is -6.82% (inactive).
To `COC(=O)Cc1nnn2c1[C@H](C)[C@H](c1ccccc1Br)OCC2` belongs -3.41% (inactive).
To `O=c1[nH]c(-c2ccccc2)cn1C1CCN(Cc2ccc(-c3nc4ccc(F)cc4nc3-c3ccccc3)cc2)CC1` belongs -7.59% (inactive); to `CCOC(=O)c1c(NC(=O)CSc2nccc(=O)[nH]2)sc(C)c1C`, 14.3% (active); to `CC1(C)Cc2c(cnn2-c2cccc(F)c2)C(NC(=O)c2cc[n+]([O-])cc2)C1` (configuration not stated), -2.25% (inactive).
To `CCOc1ccc(Br)cc1CSC(=N)N` belongs 58.7% (active).
For the compound `COC(=O)[C@]12C[C@H](CC(=O)NCc3cccc(C(F)(F)F)c3)C(=O)N(Cc3ccc4c(c3)OCO4)C1=C[C@H](COCc1ccccc1)O[C@@H]2C`, the inhibition was -4.92% (inactive).
In the case of `Cc1nc(NC(=O)C(C)(C)C)sc1[N+](=O)[O-]` it was -6.84% (inactive); in that of `N#Cc1ccc(OCCCN2CCC(C(O)(c3ccccc3)c3ccccc3)CC2)c(F)c1`, -9.27% (inactive).
Take `CCCCNC(=O)c1ccccc1NC(=O)C1=C(C)OCCS1`: the inhibition was 103% (active).
To `CCCCCCCCN1C(=O)[C@@H](CC(=O)NCc2ccccc2)C[C@@]2(C(=O)OC)C1=C[C@H](C(C)(C)C)O[C@@H]2C` belongs -6.16% (inactive).
To `COc1cc(NC(=O)CSc2ccc(-c3cccnc3)nn2)cc(OC)c1` belongs -2.54% (inactive); to `COc1ccc(CN2CCCC(C(=O)c3ccc(Cl)cc3)C2)cc1Cn1cncn1` (configuration not stated), -0.72% (inactive).
As for `COc1ccc(-c2cc(C(=O)N(C)Cc3ccc(OC)c(OC)c3OC)c3ccccc3n2)cc1OC`, the inhibition is 2.03% (inactive).
In the case of `Cc1ccc(S(=O)(=O)N2CCCCC2)cc1NC(=O)[C@@H]1CCCN1C(=O)c1cccs1` it was -1.7% (inactive).
To `COc1cc2c(cc1OC)C(/C=C/c1ccco1)=NCC2` belongs -5.84% (inactive).
For `O=C(NCc1ccccc1)[C@H]1CCCN1C(=O)[C@@H]1CCCN1C(=O)c1ccc(Cl)cc1Cl`, the inhibition was -7.72% (inactive).
In the case of `COC(=O)C1=C(C)N(Cc2ccccc2C(F)(F)F)C(=NCc2ccc(OC)cc2)NC1c1cccc(C(F)(F)F)c1` (configuration not stated) it was -3.7% (inactive); in that of `Cc1ccc(S(=O)(=O)N2CCN(C(=O)COC(=O)c3c(C)noc3C)CC2)c(C)c1`, -3.17% (inactive).
`CN(Cc1cnccn1)C(=O)c1cc(COc2cccc(C(F)(F)F)c2)on1`: the inhibition is -2.96% (inactive).
Turning to `COc1ccccc1Cc1c(-c2ccc(F)cc2)nc2ccc(C)cn12`, the inhibition was -8.12% (inactive).
For the compound `CCCC(=O)N1CCC1(C)C(=O)Nc1ccc(-n2cncn2)cc1` (configuration not stated), the inhibition is -6.01% (inactive).
To `CC(C)[C@@H](C)/C=C/[C@@H](C)[C@H]1CC[C@@H]2[C@]1(C)CCC1[C@]23C=C[C@]2(C[C@@H](O)CC[C@]12C)N(c1ccc([N+](=O)[O-])cn1)O3` (some centres not stated) belongs 2.02% (inactive); to `COC(=O)CNC(=O)c1ccccc1[N+](=O)[O-]`, -2.07% (inactive).
In the case of `O=C(NNC(=O)c1ccc(-n2cncn2)c([N+](=O)[O-])c1)c1ccccc1` it was -6.89% (inactive).
In the case of `COc1ccc(-c2cc(C(F)(F)F)nc(S(C)(=O)=O)n2)cc1OC` it was 20.7% (active); in that of `Cc1cc(Br)cn2c(Cc3ccccc3C(F)(F)F)c(-c3ccc(C#N)cc3)nc12`, -0.22% (inactive); in that of `O=C(O)Cn1cnc2c(NCc3ccccc3)ncnc21`, -5.71% (inactive).
For the compound `COc1ccc(Cl)cc1NC(=O)[C@@H]1CCCN1C(=O)c1cccs1`, the inhibition is -4.08% (inactive).
In the case of `COCCN1Cc2cccc(C(=O)Nc3ccccc3OC)c2C1=O` it was 41.5% (active); in that of `CN(CC(=O)Nc1ccc(OC(F)(F)F)cc1)C(=O)C1CCC1`, -3.79% (inactive).
In the case of `COC(=O)C1=C(C)N(Cc2cccc(C(F)(F)F)c2)C(=NCc2ccccc2)NC1c1ccccc1C(F)(F)F` (configuration not stated) it was -3.46% (inactive); in that of `CCCOc1ccc(Cn2c(O)cc(=O)[nH]c2=O)cc1`, 4.51% (inactive).
To `C#CCN([C@@H](C)C(=O)OCC)S(=O)(=O)c1ccc(Br)cc1F` belongs -6.91% (inactive); to `COc1cc(Nc2nc3ccc(Cl)cc3n3cnnc23)cc(OC)c1OC`, -10.3% (inactive).
`CN1CCCCC(NC(=O)C(C)(C)C)C1=O` (configuration not stated): the inhibition was -7.34% (inactive).
To `O=C(Nc1c(Cl)c(C2CC2)nn1-c1ccccc1)C(Cl)(Cl)Cl` belongs -6.45% (inactive); to `COC(=O)c1ccccc1NC(=O)CSc1n[nH]c(-c2ccncc2)n1`, -2.72% (inactive).
Consider `CCOC(=O)/C=C/c1ccccc1O`, for which the inhibition is -6.85% (inactive).
To `CCOC(=O)C1CSCCS(=O)(=O)N1Cc1ccc(Cl)cc1` (configuration not stated) belongs -4.45% (inactive); to `COc1cc2c(cc1OC)CN(C(=O)c1cc(S(=O)(=O)N3CCCCC3)ccc1Cl)CC2`, -3.04% (inactive); to `Cc1c(Cl)cccc1NC(=O)CSc1ccc(-c2cccnc2)nn1`, 14.3% (active).
For `Nc1ncnc2c1ncn2[C@@H]1O[C@H](C(=O)N2CCSC2)[C@@H](O)[C@H]1O`, the inhibition was -5.85% (inactive).
As to `Cc1cc(C(=O)OCC(=O)N2c3ccccc3NC(=O)C2(C)C)c(C)n1-c1ccccc1`, the inhibition was -4.87% (inactive).
In the case of `COc1cc2c(cc1OC)C(Cc1cc(OC)c(OC)cc1[N+](=O)[O-])=NCC2`, the inhibition was -6.44% (inactive).
On to `COc1ccc(C2Nc3ccccc3C(=O)N2c2ccc(Cl)cc2)cc1Cn1cc([N+](=O)[O-])cn1` (configuration not stated), for which the inhibition was 28.1% (active).

As usually defined, the inhibition is the relative decrease from the control value, in per cent.
